Screening data from PubChem BioAssay.
The list is not random: actives were taken first. Their share in the collection is about 11%.
Lmaj promast: inhibitors of Leishmania major promastigote growth. inhibition, % at 10 µM. Leishmania major promastigotes, resazurin fluorescence viability. hit rate 9% among 200,000; in the data active means inhibition above about 50%;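 further: promastigotes grown with compound for 44 hours at 28 °C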
INS promoter inh: TRM-6 insulin promoter activity inhibition; TRM-6 cells (human fetal islet line), insulin promoter-eGFP reporter, imaging; reporter expression induced with tamoxifen; inhibition, % at 2 µM; AID 1273; hit rate 0.9% among 130,000;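 active means inhibition above the mean plus 3 SD, with well images judged a real hit on visual review, cut at about 60% in these data, passing the limit was not always enough; inconclusive means inhibition over the cutoff but images rejected on review; inactive means inhibition not above the cutoff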
Autophagy mod: alters autophagy in cells | MEF GFP-LC3 puncta imaging; test concentration mostly 10 µM | calls only at 10 µM (by protocol) | hit rate 0.98% among 190,000;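 active means percentage of spot-positive cells more than 3 SD above its plate mean, without a fluorescence outlier flag or 80% toxicity; inconclusive means no clear call, values can overlap the other calls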;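 further: spot-positive cell cutoff set from DMSO-treated cells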
Insulin prom up: MIN6 insulin promoter up-regulation; hit rate 0.3% among 190,000; MIN6 insulin promoter-GFP reporter, high-content imaging; stronger effect = higher value; AID 1625; z-score at 5 µM;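 active means z-score above 3 at 5 µM with at least 500 cells counted in the well; inconclusive means wells under 500 cells, flagged as cytotoxic or low count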
WT yeast gro inh: growth inhibition of WT yeast, mitochondrial fusion screen; hit rate 2.1% among 190,000; AID 1362; mitochondrial fusion phenotypic screen, WT strain; inhibition, % at 10 µM; in the data active means inhibition above about 58%; tested in S. cerevisiae
The depositor's hits bear a star; i = inactive; ? = inconclusive; nt = not tested or not shown; + = active, no number.

SMILES	Lmaj promast	INS promoter inh	Autophagy mod	Insulin prom up	WT yeast gro inh
CC12CC3(C)CC(C)(C1)CC(C(=O)NCC(=O)O)(C2)C3	1	nt	i	0.01	13
COc1ccc(/C=N/NC(=O)c2ccc(N(C)S(=O)(=O)c3ccccc3)cc2)cc1OC	67*	50	i	0.11	0
CCn1ccnc1CNCc1cn(-c2cc(C)ccc2C)nc1-c1ccccc1	65*	0	i	-0.38	32
O=C(Nc1ccc2c(c1)OCCO2)c1cc(-c2ccccn2)nc2ccc(Br)cc12	-2	nt	+	0.22	2
CCNCc1ccc(OCc2cccs2)c(OCC)c1	54*	13	i	-0.39	-4
N#Cc1c(-c2cccc(F)c2)cc(-c2ccccc2)nc1Br	-5	0	i	-0.77	-9
Oc1ccc(CNc2ccccc2)c2cccnc12	66*	nt	i	nt	35
COC(=O)CSc1nnc(NC(=O)/C=C\c2ccc3c(c2)OCO3)s1	100*	18	i	0.19	-14
O=C(CCC1CCCC1)Nc1nnc(-c2ccc3c(c2)OCO3)s1	-4	nt	i	0.05	-1
O=S(=O)(c1ccccc1)c1cnc(-c2ccccc2)nc1N1CCCCC1	24	nt	i	-0.36	58*
c1ccc(CN2CCOCCOCCOCCOCC2)cc1	nt	nt	nt	0.86	nt
CC1(c2ccc(Cl)c(Cl)c2)NC(=S)N2C1NC(=S)N2c1ccccc1 (stereo not drawn)	-1	-14	i	0.58	7
COc1cc(/C=C2\C(=N)N3N=CSC3=NC2=O)cc(Br)c1OC(=O)c1ccco1	-4	nt	i	0.11	-14
CC(C)c1nnc(NC(=O)C2CCCCC2)s1	8	nt	nt	-0.45	-3
O=C(NCc1ccc2c(c1)OCO2)c1cc2n(n1)C(C(F)(F)F)CC(c1ccc3c(c1)OCO3)N2 (stereo not drawn)	-6	nt	i	0.01	10
Cc1cc(C)nc(-n2ncc3c2CC(c2cccc(Cl)c2)CC3=O)n1 (stereo not drawn)	1	-50	i	-1.6	-5
O=C(Nc1ccccc1Cl)c1ccc(S(=O)(=O)N2CCOCC2)cc1	10	nt	i	-0.44	4
Cc1cccc(N(CC(=O)NCc2ccco2)C(=O)CCC(=O)Nc2nccs2)c1	30	nt	i	0.15	-30
O=C(Cn1ncc(Cl)c(Cl)c1=O)c1ccc(Cl)cc1	76*	-8	i	nt	-13
CSc1nnc(CCCCCCCCc2nnc(SC)o2)o1	nt	nt	nt	-0.47	nt
CC(C)NC(=O)N1CCN(c2ccncc2S(=O)(=O)N2CCOCC2)CC1	-7	-18	i	5.8*	-38
Cc1c(CN(C)C(=O)c2sc3cc(Cl)ccc3c2Cl)cnn1C	9	-51	i	0.05	-13
Cc1sc2ncnc(OCC(=O)N3CC(=O)Nc4ccccc43)c2c1C	12	19	i	0.66	3
Nc1c2c(nc3ccc(Br)cc13)N(C1CCCCC1)CC2	101*	22	i	-5.6	43
CN(C)c1ccc(/C=N/N2C(=N)N(c3ccccc3)C(=S)C2=Nc2ccccc2)cc1	1	-252	i	nt	nt
SMILES	Lmaj promast	INS promoter inh	Autophagy mod	Insulin prom up	WT yeast gro inh
Cc1nc2nc(SCC(=O)c3cccc([N+](=O)[O-])c3)[nH]c2cc1Br	21	nt	i	-0.36	17
Cc1ccc(S(=O)(=O)N(C)c2ccc(C(=O)N3CCN(Cc4ccc5c(c4)OCO5)CC3)cc2)cc1	100*	-38	i	nt	-18
O=C(c1ccc(Cl)c(Cl)c1)N(Cc1ccco1)c1ccc(O)cc1	70*	0	i	0.06	10
CC(C)c1ccc2c(c1)C(c1cccs1)=NNC(c1ccncc1)=N2	44	0	i	nt	22
CCOC(=O)N1CCN(Cc2nc3c(c(=O)[nH]c(=O)n3C)n2Cc2cc(C)ccc2C)CC1	4	12	i	-0.64	13
CCC(C)Sc1nc2c(c(=O)n1C)SC(C)C2 (stereo not drawn)	-2	30	i	0.06	61*
CC(=O)c1cccc(NC(=O)C(Sc2ncnc3ccccc23)c2ccccc2)c1 (stereo not drawn)	19	nt	i	1.3	-4
CN(C)CCNC(=O)c1ccc(CS(=O)(=O)c2ccc(Br)cc2)o1	77*	nt	i	nt	12
FC(F)(F)c1cc(-c2ccco2)nc(-n2cnc3ccccc32)n1	0	nt	i	-0.43	-15
CCOC(=O)c1ccc(NC(=O)C(=O)NCc2ccco2)cc1	-3	nt	i	0.44	-15
Cc1ccc(C(=O)/C=C/Nc2cccc([N+](=O)[O-])c2)o1	-4	50	i	nt	8
S=c1[nH]nc(Cc2ccc(Br)cc2)n1/N=C/c1ccc(Cl)cc1	-5	32	i	-0.55	93*
C=CCn1c(-c2cccc(Cl)c2)n[nH]c1=S	-7	nt	i	0.52	-1
Cc1[nH][nH]c(=O)c1C(c1ccc(-c2ccc(Cl)cc2Cl)o1)c1c(C)[nH][nH]c1=O	100*	20	i	-0.2	13
Cc1cccc(N(CC(O)CON=C2c3ccccc3-c3ccccc32)S(C)(=O)=O)c1 (stereo not drawn)	56*	-36	i	nt	63*
NS(=O)(=O)c1ccc(NC(=O)CSc2nc3ccccc3[nH]2)cc1	-3	-28	i	-0.18	-7
CC(OC(=O)c1cc(S(=O)(=O)N(C)c2ccccc2)ccc1Cl)C(=O)Nc1ccc2c(c1)OCCO2 (stereo not drawn)	65*	-10	i	-0.15	15
Cc1cccc(C)c1-n1c(C)cc(/C=N\Nc2ccc([N+](=O)[O-])cn2)c1C	33	-67	+	nt	20
O=C(CN(CCO)c1ccccc1)Nc1ccc(Cl)c(S(=O)(=O)N2CCOCC2)c1	2	nt	i	0.01	-13
CCNC(=S)N(Cc1ccco1)Cc1cc2cc3c(cc2[nH]c1=O)OCCO3	11	nt	i	0.09	-11
CC(C)(C)n1nnnc1C(c1cccnc1)N1CCN(C2CCCCC2)CC1 (stereo not drawn)	7	-14	i	nt	3
Clc1ncnc2scc(-c3ccccc3)c12	5	20	i	-0.13	5
O=C(/C=C/c1ccccc1)NC(NC(=S)Nc1ccc(Cl)cc1Cl)C(Cl)(Cl)Cl (stereo not drawn)	59*	15	i	-0.19	38
Cc1ccc(NC(=S)N(CCCN2CCC(C)CC2)Cc2ccco2)cc1C	82*	nt	i	-1.9	14
COc1ccc2cc(CN(Cc3cccnc3)S(=O)(=O)c3ccccc3)c(=O)[nH]c2c1	10	nt	i	-0.19	17
SMILES	Lmaj promast	INS promoter inh	Autophagy mod	Insulin prom up	WT yeast gro inh
Cc1cccc2sc(NC(=O)c3cc(S(=O)(=O)N(C)C)ccc3N3CCCC3)nc12	52*	28	i	-0.94	5
COc1cc(C(c2c(C)[nH][nH]c2=O)c2c(C)[nH][nH]c2=O)cc(OC)c1OC	0	nt	+	-0.64	7
O=C(N/N=C/c1cn(-c2cccs2)nc1-c1ccccc1)c1ccccc1O	99*	10	i	-0.61	60*
C/C(CCC(C)C)=N\NC(=S)NCc1ccccc1	39	nt	i	0.3	60*
O=C(c1cc(Cl)cc(Cl)c1)N1CCOCC1	1	87*	i	-0.07	2
c1cnc(N2CCN(c3cnccn3)CC2)nc1	3	nt	i	-0.35	-2
